Drawing on PubChem BioAssay AID1063 (University of Pittsburgh Molecular Library Screening Center, 2008), this text covers inhibition for 99 molecules.

The structures appear in SMILES notation. About 18,000 (9%) of roughly 200,000 compounds were called active. Shown is part of a subset that was picked to be rich in actives. Values without a mark were called inactive. Cut-off read from the data, not from the text of the source: active = inhibition above about 50%; inactive = the rest.

This assay in a line: Leishmania major promastigote growth inhibition, primary screen (AID 1063).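 Note: promastigotes grown with compound for 44 hours at 28 °C.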 Particulars: Leishmania major promastigotes, resazurin fluorescence viability; at 10 µM; stronger effect = higher value.
`COc1ccc(CN2CCCC(C(=O)c3ccc(Cl)cc3)C2)cc1Cn1cncn1` (centres undefined): the inhibition was 32%. For the molecule `S=C(NCc1ccc(Cl)cc1)NC12CC3CC(CC(C3)C1)C2`, the inhibition is 36.3%.

Regarding `O=C1CC(=O)Nc2cc(S(=O)(=O)N3CCN(c4cccc(C(F)(F)F)c4)CC3)ccc2N1`, the inhibition is -5.33%.

As to `Cn1c(=O)c2c(ncn2CC(=O)N/N=C/c2cn[nH]c2-c2ccc(F)cc2)n(C)c1=O`, the inhibition is -7.31%. In the case of `CCN(c1ccc2c(c1)OCO2)S(=O)(=O)c1cc(Br)cc2c1N(C(=O)C1CC1)CC2` it was 57% (active). For the molecule `Cc1cc(C)c2cc(CN(Cc3cccs3)Cc3nnnn3CC3CCCO3)c(=O)[nH]c2c1` (centres undefined), the inhibition is 48.9%. For the molecule `Cn1ncc(N2CCN(S(=O)(=O)c3ccc(Br)cc3)CC2)c(Cl)c1=O`, the inhibition is 39.2%. As to `O=C(c1ccccc1)c1ccc(OCC(O)CN2CCCC2)cc1` (centres undefined), the inhibition was 31.6%.

Regarding `Cc1nn(-c2ccccc2)c2sc(C(=O)N(Cc3ccco3)C(C)C(=O)NC(C)(C)C)cc12` (centres undefined), the inhibition is 85.5% (active). Turning to `CC(C)(C)NC(=O)C(=O)NN=C1CCCCCCC1`, the inhibition is 9.68%.

In the case of `COc1ccc(/C(N)=N/OC(=O)Cc2ccccc2)cc1`, the inhibition was -6.43%. As for `N=C1C(c2nc3ccccc3[nH]2)=C(O)CN1NC(=O)c1c[nH]c2ccccc12`, the figure is -3.91%; as for `O=S(=O)(Nc1ccccn1)c1cccc(S(=O)(=O)c2ccc(Cl)cc2)c1`, -10.8%; as for `Cc1ccc(NC(=O)C(=O)NCC2CCN(C(=O)c3cccc([N+](=O)[O-])c3)CC2)cc1`, 23%.

`CC(=O)c1ccc(N2CCN(S(=O)(=O)c3c(C)[nH]c(=O)[nH]c3=O)CC2)cc1`: the inhibition is -5.88%.

In the case of `Cc1ccccc1N/C(SCc1ccc(Cl)cc1)=C(/C#N)C(N)=O`, the inhibition was 25.8%. Take `COC(=O)N/N=C/c1cn(CCCOc2ccc(C)cc2)c2ccccc12`: the inhibition was 55.6% (active). With `CC(=O)NC1=NN(C(C)=O)C(C)(CCS(=O)(=O)c2ccc(Cl)c(Cl)c2)S1` (centres undefined), the inhibition is -0.49%. In the case of `O=C(Nc1ccc2nccnc2c1)c1ccco1`, the inhibition was -6.2%.

As for `CCOc1ccccc1C(=O)NCCCn1ccnc1`, the inhibition is 0.51%. For `CC(C)(C)c1ccc(C(=O)NCCC(=O)NCc2ccco2)cc1`, the inhibition was -5.5%. In the case of `O=C1c2oc3ccc(Br)cc3c(=O)c2C(c2cccc(F)c2)N1CCO` (centres undefined) it was -1.54%; in that of `CCC1CCCCN1C(=S)Nc1ccc(C(C)=O)cc1` (centres undefined), -8.59%. For `Cc1cc(/C=C2/NC(=O)NC2=O)c(C)n1-c1cccnc1`, the inhibition is 60.6% (active). As for `O=C(Cn1c(N2CCN(C/C=C/c3ccccc3)CC2)nc2ccccc21)c1ccccc1`, the figure is 53.2% (active); as for `CN(C)S(=O)(=O)c1ccc2oc(SCC(=O)Nc3ccccc3F)nc2c1`, 2.57%; as for `CCOC(=O)c1cnc(Nc2nc3ccccc3o2)nc1CSC(=S)N1CCCCC1`, 56.7% (active).

For `O=C(COC(=O)/C=C/c1ccc(S(=O)(=O)N2CCCCCC2)cc1)NCc1ccccc1Cl`, the inhibition is 65.4% (active). As for `COC(=O)/C(NC(C)=O)=C(\C)c1ccc(Cl)cc1`, the figure is 0.11%. As to `Cc1ncoc1C(=O)NCCC(c1ccccc1)c1ccccc1`, the inhibition was 1.37%. In the case of `COc1cccc(CC2(CO)CCCN(Cc3nc(-c4cccs4)oc3C)C2)c1` (centres undefined) it was 2.57%. Turning to `CCOC(=O)CNC(=O)N1c2ccccc2Sc2ccccc21`, the inhibition is 3.23%. Regarding `CC1CCCN(C(C(=O)Nc2ccc(C(C)C)cc2)c2ccc3c(c2)OCO3)C1` (centres undefined), the inhibition was 26.3%.

Consider `N/C(Cc1ccc([N+](=O)[O-])cc1)=N\OC(=O)C1CCCCC1`, for which the inhibition is -4.63%.

In the case of `COC(=O)CCC(=O)N1CCCC(CO)(Cc2ccccc2)C1` (centres undefined), the inhibition was -4.47%. `O=C(O)c1cccc(NC(=O)c2cc(-c3cccc(Cl)c3)nc3ccccc23)c1`: the inhibition is -4.68%. In the case of `CCC(C)(C)NC(=O)/C=C/c1cc(OC)c(OC)c(S(=O)(=O)N2CCc3ccccc32)c1`, the inhibition is -8.31%. Consider `Cc1cc(O)c(NC(=O)c2ccc(C)c([N+](=O)[O-])c2)cc1C`, for which the inhibition was 1.25%. In the case of `C=CCn1c(CNC(=O)c2ccco2)nnc1SCC(=O)c1ccc(OC)cc1` it was -7.42%; in that of `O=C(N1CCCCC1)N1CCN(C(=O)N2CCCCC2)CC1`, -3.35%; in that of `NC(=O)COC(=O)c1sc2cc(F)ccc2c1Cl`, -4.95%. As for `C=CCn1c2ccccc2c2nnc(SCc3[nH]c(=O)[nH]c3C(=O)CCCCC(=O)OCC)nc21`, the figure is 4.8%; as for `Cc1ccccc1NC(=O)CNc1ccccc1N1CCCCC1`, 21.9%. In the case of `N#Cc1cc([N+](=O)[O-])ccc1Oc1cccc(/C=N/NC(=O)c2ccc(Cl)cc2)c1` it was 15.7%; in that of `COc1ccccc1NC(=S)N1CCC(NC(=O)C23CC4CC(CC(C4)C2)C3)CC1`, 94.4% (active). Consider `COc1ccc(C(=O)NC(=O)CSc2nnc(-c3ccco3)n2-c2ccccc2)cc1`, for which the inhibition is -4.51%. Take `Cc1ccc(OCC(=O)NC(C)c2ccccc2)c([N+](=O)[O-])n1` (centres undefined): the inhibition is 11.1%.

For `CCOC(=O)N/N=C/c1cn(Cc2ccccc2Cl)c2ccccc12`, the inhibition is 83.9% (active). With `O=[N+]([O-])c1ccccc1NCc1ccc(Cl)cc1`, the inhibition is -7.18%. As to `CN(C)C(CNC(=O)c1cccc(C#N)c1)c1ccco1` (centres undefined), the inhibition was 3.86%. For `O=C(Nc1ccc(Cl)cc1)C1c2cccc[n+]2CC(=O)N1Cc1ccc2c(c1)OCO2` (centres undefined), the inhibition is -2.66%. In the case of `O=C(CCc1ccc(S(=O)(=O)NC2CCCCC2)cc1)NCc1ccccc1` it was 43.9%; in that of `COc1ccc(-c2nn(-c3ccccc3)cc2/C=C\C(=O)Nc2ccc(C(=O)O)cc2)cc1`, -5.87%. As to `CC(=O)Nc1cc(C(=O)O)ccc1S(=O)(=O)c1ccc(Cl)cc1`, the inhibition is -5.9%. `CNC(=O)NC(=O)CSc1nnc(-c2ccc(F)cc2)n1CC1CCCO1` (centres undefined): the inhibition was -2.36%.

On to `Cc1cccc(C)c1NC(=O)CSc1nnc(-c2ccccc2)n1Cc1ccc2c(c1)OCO2`, for which the inhibition is 53.4% (active).

Consider `CCn1nccc1C(=O)Nc1ccc(S(=O)(=O)NC23CC4CC(CC(C4)C2)C3)cc1`, for which the inhibition is 47.6%.

`Cc1cccc(N2CCN(C(c3ccc(N(C)C)cc3)c3nnnn3C(C)(C)C)CC2)c1C` (centres undefined): the inhibition is 11.3%. Turning to `O=C(/C=C/c1ccc(Cl)cc1)Nc1ccc(Br)cn1`, the inhibition was 0.77%. As to `Cc1ccc(C(=O)Nc2sc(Cc3ccc4c(c3)OCO4)c(C)c2C(N)=O)cc1`, the inhibition was -6.82%. In the case of `O=C(NCCCN1CCOCC1)c1ccccc1NS(=O)(=O)c1ccc(F)cc1`, the inhibition is -1.28%. For the molecule `COc1cccc(N(C(=O)C2COc3ccccc3O2)C(C(=O)NC2CCCCC2)c2ccc(O)cc2)c1` (centres undefined), the inhibition was 98.3% (active). With `COc1ccc(NC(=S)SC)cc1OC`, the inhibition is 80.4% (active).

`NC(=O)C1=C[C@H](c2csc3ccccc23)C[C@H](OCc2ccc(CO)cc2)O1`: the inhibition was 14.5%.

Consider `Cc1noc(NS(=O)(=O)c2ccc(N/C=C/C(=O)c3ccccc3)cc2)c1C`, for which the inhibition was -14.2%.

Take `CS(=O)(=O)N(Cc1ccccc1Cl)c1ccc(C(=O)NCc2cccnc2)cc1`: the inhibition was 1.77%. `N#Cc1ccc(-c2nc3cc(C#N)c(C#N)cc3nc2-c2ccccc2)cc1C#N`: the inhibition was 59% (active).

In the case of `Cc1nnc(SCc2ccc(C(=O)c3ccc(Cl)cc3)o2)n1-c1ccccc1`, the inhibition is 98.6% (active).

For `CCOc1ccc(NS(=O)(=O)c2cc(C)c(C)cc2C)cc1`, the inhibition was 5.1%. Consider `CC1CCN(c2ccc(C(=O)NCc3ccc4c(c3)OCO4)cc2[N+](=O)[O-])CC1`, for which the inhibition was 1.95%. As for `O=C(COC(=O)c1cnccn1)Nc1cccc2ccccc12`, the figure is -4.62%. On to `O=C(Cn1cnc([N+](=O)[O-])n1)NCCc1ccccc1`, for which the inhibition was 21.8%. `O=C(CSc1nnc(-c2cccs2)n1-c1ccccc1)N1CCN(C(=O)c2ccco2)CC1`: the inhibition is -10.5%. Turning to `O=C(OCC(=O)c1cccs1)c1ccc([N+](=O)[O-])o1`, the inhibition was 13.5%. As for `CCOC(=O)C1CCCN(C(=O)/C=C/c2ccc(OC)cc2)C1` (centres undefined), the figure is 7.27%; as for `CN(Cc1cc2cc(F)ccc2[nH]1)Cc1nc(-c2cnccn2)no1`, -6.82%. As to `CN1CCN(c2ccc(S(=O)(=O)N3CCCCC3)cc2NC(=O)Cc2ccccc2F)CC1`, the inhibition is 67.6% (active). Turning to `CCOC(=O)C1C(c2ccc(Cl)cc2)NC(=S)NC1(O)C(F)(F)F` (centres undefined), the inhibition was -2.87%.

For `CCOC(=O)c1cnc(-n2nc(C)cc2C)nc1NNc1cc(C)nc(-c2ccccc2)n1`, the inhibition is 100% (active). For the molecule `COc1ccc(NC(=O)c2ccccc2CC[N+](=O)[O-])cc1`, the inhibition was 13.1%. For `COc1cccc(NC(=S)NCCCN2CCOCC2)c1`, the inhibition was 1.1%.

Regarding `Cc1ccc(Oc2cc(NC(=O)CCCn3nc(C)c([N+](=O)[O-])c3C)cc([N+](=O)[O-])c2)cc1`, the inhibition is 98.4% (active).

In the case of `c1ccc2[nH]c(-c3nc4ccccc4[nH]3)nc2c1`, the inhibition was 33.9%.

As for `Cc1ccc(S(=O)(=O)NCCN2CCOCC2)cc1C`, the inhibition was -7.43%. Regarding `COc1ccc(Cl)cc1N(CC(=O)N/N=C/c1ccc(OCC(N)=O)cc1)S(C)(=O)=O`, the inhibition is 30.9%. Consider `COc1ccc(N2CCN(C(C)=C3C(=O)c4ccccc4C3=O)CC2)cc1`, for which the inhibition is 0.6%. With `Cc1cc2c(cc1C)[n+](C)cn2CC(O)COCC1CC=CCC1` (centres undefined), the inhibition was -1.67%. As to `Cc1cc(C)n(Cc2cnc(N3CCOCC3)s2)n1`, the inhibition is 0.31%. On to `CC(OC(=O)c1ccccc1OCc1ccc(Cl)cc1)C(N)=O` (centres undefined), for which the inhibition was 10.8%. With `COc1ccc(OC)c(NC(=O)CN2CCN(C(=O)c3ccco3)CC2)c1`, the inhibition was -1.17%.

As to `CCCNC(=S)N1CCCC(c2nc3ccccc3[nH]2)C1` (centres undefined), the inhibition is 7.49%.

As to `CCOC(=O)C1C(=O)C=C(c2ccc(OC)cc2)CC1c1ccco1` (centres undefined), the inhibition is 0.83%. For `Cc1noc(/C=C/N(C)C)c1S(=O)(=O)N1CCCC(C(=O)NCc2ccco2)C1` (centres undefined), the inhibition is -6.58%.

For the molecule `O=C(NCc1cccs1)C1CCN(S(=O)(=O)c2ccc(Cl)cc2)CC1`, the inhibition is -6.16%.

`CC(C)(C)C(=O)CN1C2=NCCN2c2ccccc21`: the inhibition was -5.39%. In the case of `CN(C)c1ccc(CNC23CN4CN(CN(C4)C2)C3)cc1`, the inhibition is -1.82%.

On to `Cn1c(=N)n(CC(O)c2ccccc2)c2ccccc21` (centres undefined), for which the inhibition was 3.48%. For the molecule `CN(c1ccccc1)S(=O)(=O)c1cccc(NC(=O)Cc2c(F)cccc2Cl)c1`, the inhibition is 98.4% (active).

Consider `O=C(O)/C=C\C(=O)Nc1ccc(OCc2ccccc2)cc1`, for which the inhibition is -4.77%.
